Our source for the inhibition values is PubChem BioAssay AID624377 (The Scripps Research Institute Molecular Screening Center, 2012).

The whole screen tested about 360,000 compounds, of which about 680 (0.19%) were called active. Cut-off read from the data, not from the text of the source: active = inhibition above about 25%; inactive = the rest. This excerpt belongs to a sample that is enriched for actives.

Arf-GAP with SH3 domain, ANK repeat and PH domain-containing protein 1 (Homo sapiens), sequence (Q9ULH1 325-724 limits assumed): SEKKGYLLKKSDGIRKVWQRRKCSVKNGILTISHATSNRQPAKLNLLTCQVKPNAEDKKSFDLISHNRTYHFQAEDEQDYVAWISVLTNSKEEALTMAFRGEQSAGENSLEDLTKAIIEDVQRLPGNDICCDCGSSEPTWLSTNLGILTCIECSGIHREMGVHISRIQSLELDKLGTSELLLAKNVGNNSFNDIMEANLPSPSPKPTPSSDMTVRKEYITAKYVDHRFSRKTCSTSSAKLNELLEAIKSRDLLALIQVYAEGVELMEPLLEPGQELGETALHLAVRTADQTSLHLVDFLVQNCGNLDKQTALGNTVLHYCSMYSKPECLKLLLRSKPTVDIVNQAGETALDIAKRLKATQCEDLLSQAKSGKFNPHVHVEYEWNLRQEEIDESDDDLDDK

This experiment addresses Arf-GAP with SH3 domain, ANK repeat and PH domain-containing protein 1 (Homo sapiens) (UniProt Q9ULH1). Nature of the experiment: blockers of ASAP1-stimulated ARF1 GTP hydrolysis – biochemical, fluorescence polarization, primary screen (AID 624377).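 Note: 0% = vehicle with enzyme and substrate and 100% = no enzyme.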 The settings on record: GDP FP detection, at 16.5 µM, hits give high values.
The term inhibition denotes the change of the read-out against control, counted positive when it falls. With `O=C(N[C@H](C(=O)N1CCC[C@H]1C(=O)NCCc1ccccc1Cl)c1ccccc1)c1ccccc1`, the inhibition is 8.89% (inactive).

As to `CCCc1ccc(OCc2ccc(C(=O)N/N=C/c3cccc([N+](=O)[O-])c3)o2)c(OC)c1`, the inhibition is -0.67% (inactive).

As for `Cc1noc(C)c1NC(=O)Nc1ccc2c(c1)C(=O)N([C@H](C)CO)C[C@H](C)[C@H](CN(C)Cc1ccncc1)OCCCC[C@@H](C)O2`, the inhibition was 3.29% (inactive).

For `CCCCCCCCN1C(=O)[C@@H](CC(=O)NCCCC)C[C@@]2(C(=O)OC)C1=C[C@H](C(C)(C)C)O[C@@H]2C`, the inhibition was -1.77% (inactive).

Regarding `Cc1cccc(N2Cc3ccccc3C2=NC(=O)c2ccc(Cl)nc2)c1`, the inhibition was -4.91% (inactive).

For `CC1CCN(C(=O)c2ncn3c2C(=O)N[C@@H](C)C3)CC1`, the inhibition is 1.95% (inactive).

As to `Cc1ccc2nc(SCC(=O)N3CC(C)OC(C)C3)nc(=O)n2c1` (centres undefined), the inhibition is 40.7% (active).

With `CCCCCCCCN1C(=O)[C@@H](CC(=O)N2CCN(C(=O)OCC)CC2)C[C@@]2(C(=O)OC)C1=C[C@H](C1CCCC1)O[C@@H]2C`, the inhibition was -6.71% (inactive).

In the case of `C[C@H](CO)N1C[C@H](C)[C@@H](CN(C)C(=O)Nc2ccccc2F)OCc2cn(nn2)CCCC1=O`, the inhibition is -10.4% (inactive).

As to `COc1ccc(-c2cc(NC=O)c3ncc(-c4cccc(C(=O)N(C)C)c4)n3c2)c(OC)c1`, the inhibition is -1.85% (inactive).

Consider `C[C@H]1CN([C@@H](C)CO)C(=O)CCCn2nncc2CO[C@@H]1CN(C)C(=O)Nc1ccc(N2CCN(C)CC2)cc1`, for which the inhibition was 6.23% (inactive).

As for `O=S1(=O)c2ccc(Br)cc2-n2nncc2CN1Cc1cccc(Cl)c1`, the inhibition was -4.19% (inactive).

With `COc1ccc(NC(=O)N(C)C[C@@H]2OCCCC[C@@H](C)Oc3ccc(NC(=O)NC4CCCCC4)cc3C(=O)N([C@H](C)CO)C[C@@H]2C)cc1`, the inhibition was -0.3% (inactive).

For `CCOC(=O)CNC(=O)N(C)[C@H]1C[C@H]2c3[nH]c4c(-c5ccc6c(c5)OCO6)cccc4c3CCN2C(=O)[C@H]1[C@H](C)O`, the inhibition was -4.88% (inactive).

For the compound `OCCNc1nc2ccccc2n1-c1ncnc2sc3c(c12)CCC3`, the inhibition is 1.46% (inactive).

For `COc1ccc(C2=CN(Cc3ccccc3)C(c3ccc(OC)cc3)CC2=O)cc1` (centres undefined), the inhibition is 12.3% (inactive).

For the compound `Cc1ccc(NC(=O)N2c3ccccc3SC2c2ccco2)c(C)c1` (centres undefined), the inhibition is 0.24% (inactive).

`CCC(=C/c1sc2ccc3ccccc3c2[n+]1C)/C=C1\Sc2ccc3ccccc3c2N1C`: the inhibition was 41.1% (active).

Turning to `CCOC(=O)N1CCN(C(=O)C[C@H]2C[C@@]3(C(=O)OC)C(=C[C@H](C4CCCC4)O[C@@H]3C)N(Cc3ccccc3)C2=O)CC1`, the inhibition was -6.46% (inactive).

For `C=CCN=C1NC(c2cccc(C(F)(F)F)c2)C(C(=O)OC)=C(C)N1C` (centres undefined), the inhibition is -4.81% (inactive).

In the case of `O=c1[nH]c(-c2ccccc2)cn1C1CCN(Cc2ccc(-c3nc4ccc(F)cc4nc3-c3ccccc3)cc2)CC1`, the inhibition is 6.64% (inactive).

For the compound `O=C(NCc1ccccc1)[C@H]1CCCN1C(=O)[C@H]1CCCN1C(=O)N1CCOCC1`, the inhibition was 11.6% (inactive).

With `COc1ccc(C(CNC(=O)c2cccc(S(=O)(=O)Nc3ccccc3Cl)c2)N2CCOCC2)cc1` (centres undefined), the inhibition was 26.3% (active).

Regarding `COC(=O)c1ccc(NCC(=O)c2ccccc2)cc1`, the inhibition is 24.7% (active).

Regarding `CC(=O)Nc1cc(-c2ccc(N3CCN(C)CC3)cc2)cn2c(-c3ccc(F)cc3)cnc12`, the inhibition is 24.7% (active).

As for `CC1(C)OC(=O)C2=C(CC(CCc3ccccc3)OC2c2ccc(Cl)cc2)O1` (centres undefined), the inhibition is 0.87% (inactive).

`CC(=O)c1cccc(-c2cnc3c(NC=O)cc(-c4ccc(N5CCN(C)CC5)cc4)cn23)c1`: the inhibition is 39.8% (active).

With `O=C(N[C@H](Cc1ccccc1)C(=O)N1CCCN(Cc2cccs2)CC1)[C@H]1O[C@@H](n2ccc(=O)[nH]c2=O)[C@H](O)[C@@H]1O`, the inhibition is -8.2% (inactive).

In the case of `O=C(NC1=CC(=O)c2ccccc2C1=O)c1ccccc1`, the inhibition is 26.4% (active).

For the compound `COc1cccc(CNC(=O)[C@H]2CCCN2C(=O)[C@H]2CCCN2C(=O)c2ccc(F)cc2)c1`, the inhibition was -1.31% (inactive).

As to `Cc1ccc(N)cc1CN1CCN(c2ncc(Cc3ccccc3)cn2)CC1`, the inhibition was 12% (inactive).

Regarding `CN(CCO)c1ccc(/C=N/Nc2nncc3ccccc23)cc1`, the inhibition is 4.89% (inactive).

Regarding `COC(=O)C1=C(C)N(Cc2cccc(C(F)(F)F)c2)C(=NCc2cccc(C(F)(F)F)c2)NC1c1ccccc1C(F)(F)F` (centres undefined), the inhibition is 4.19% (inactive).

Turning to `COC(=O)Cc1nnn2c1[C@H](C)[C@H](c1ccccc1[N+](=O)[O-])OCC2`, the inhibition is 5.28% (inactive).

On to `Cc1[nH]c2ccccc2c1CC(=O)Nc1ccc(Nc2cccnc2)c(-c2cccc(Cl)c2)c1`, for which the inhibition is 23.9% (inactive).

In the case of `CCOC(=O)c1ccc(Nc2cc3ccccc3c(=O)[nH]2)cc1`, the inhibition is 29.1% (active).

In the case of `COc1cc(/C=N/Nc2nn3cnnc3c3ccccc23)cc(OC)c1OC`, the inhibition is 27.1% (active).

As to `CC(=NNC(N)=O)c1ccc(Cl)c(-n2cccc2)c1`, the inhibition was 7.66% (inactive).

In the case of `COC(=O)C1=C(C)N(Cc2ccc(F)cc2)C(=S)NC1c1cccc(Cl)c1` (centres undefined), the inhibition was -11.5% (inactive).

On to `COC(=O)[C@]12C[C@H](CC(=O)NCCCCc3ccccc3)C(=O)N(Cc3ccc4c(c3)OCO4)C1=C[C@H](C(C)(C)C)O[C@@H]2C`, for which the inhibition is -6.7% (inactive).

For the compound `O=S1(=O)c2c(cccc2N2CCCC2)O[C@H](COCc2ccccc2)CN1C1CC1`, the inhibition is -12.9% (inactive).

Regarding `CC(C)CNc1cccc2c1S(=O)(=O)N[C@H](C)CO2`, the inhibition is -1.48% (inactive).

`COc1ccc(NC(=O)CSc2nnnn2-c2cccc(OC)c2)cc1`: the inhibition is 3.21% (inactive).

With `CC(=O)N(C1=C(Cl)C(=O)c2ccccc2C1=O)c1ccc(C(=O)O)cc1`, the inhibition is 29.4% (active).

As to `O=C(O)Cn1cnc2c(NCc3ccccc3)ncnc21`, the inhibition was -0.64% (inactive).

Regarding `CCOC(=O)c1ccc(NC(=O)c2c(N)n(C)c(=O)[nH]c2=O)cc1`, the inhibition was 10.2% (inactive).

For `COc1cccc(CNC(=O)[C@H]2CCCN2C(=O)[C@H]2CCCN2C(=O)c2cc(F)cc(F)c2)c1`, the inhibition is 6.55% (inactive).

Consider `NC(=O)c1ncn([C@@H]2O[C@H](C(=O)O)[C@@H](O)[C@H]2O)n1`, for which the inhibition is -8.9% (inactive).

On to `COC(=O)[C@]12C[C@H](CC(=O)N3CCN(C(=O)C4CC4)CC3)C(=O)N(Cc3ccc4c(c3)OCO4)C1=C[C@H](C(C)(C)C)O[C@@H]2C`, for which the inhibition is -0.19% (inactive).

As for `CC(C)(C)n1nc(C2CC2)c(Br)c1NC(=O)c1ccccc1F`, the inhibition was -0.45% (inactive).

Turning to `COC(=O)C(C(=O)OC)c1ccccc1NS(=O)(=O)c1cccc2ccccc12`, the inhibition was -1.63% (inactive).

On to `COc1ccccc1CCn1cnc(-c2ccccc2)c1C(C)C`, for which the inhibition was 16.9% (inactive).

Turning to `C[C@H](O)[C@@H]1C(=O)N2CCc3c([nH]c4c(-c5ccc6c(c5)OCO6)cccc34)[C@@H]2C[C@@H]1N(C)C(=O)c1ccco1`, the inhibition is -3.66% (inactive).

`COc1ccc(SSc2ccc(OC)cc2C(=O)O)c(C(=O)O)c1`: the inhibition was -8.33% (inactive).

For `CCN1CCN(CCNC(=O)c2ccc3c(c2)NC(=O)/C(=C\c2ccc(OC)c(OC)c2)S3)CC1`, the inhibition is 25.9% (active).

With `CN1CCCc2nc(-c3ccccc3)ccc21`, the inhibition is 1.42% (inactive).

On to `COc1ccccc1-c1ccc([C@@H]2C[C@H]3[C@H](CON3C)CN2S(=O)(=O)c2cc(Cl)cc(Cl)c2)cc1`, for which the inhibition is -15.3% (inactive).

As for `Nc1ncnc2c1ncn2[C@@H]1O[C@H](C(=O)N[C@@H](CCc2ccccc2)C(=O)NCC(=O)N2CCOCC2)[C@@H](O)[C@H]1O`, the inhibition is -8.44% (inactive).

For the compound `C=CC1=CCN(S(=O)(=O)C(C)(C)C)[C@@H]1CCO`, the inhibition is -14.4% (inactive).

Consider `OC(c1ccccc1)(c1ccccc1)C1CCN(CCCOc2ccc(-c3ccsc3)cc2)CC1`, for which the inhibition is 13.7% (inactive).

With `Brc1ccc(COCCc2cn(Cc3ccccc3)c3ccccc23)cc1`, the inhibition was -1.81% (inactive).

On to `CC(C)(C)C(c1nc2ccccc2[nH]1)n1c(Cc2csc3ccccc23)nc2ccccc21` (centres undefined), for which the inhibition is 0.61% (inactive).

Take `O=c1/c(=C/c2ccc(CNS(=O)(=O)c3ccccc3)o2)sc2n1CCN=2`: the inhibition is 26% (active).

For the compound `CCCCOCC1CN(CCCC)S(=O)(=O)c2c(Oc3ccc(F)cc3)cccc2O1` (centres undefined), the inhibition was -4.17% (inactive).

As to `CCCN1C(=O)c2[nH]nc(-c3ccccc3)c2C1c1ccccc1` (centres undefined), the inhibition is 0.41% (inactive).

Turning to `O=C(NCc1ccccc1)[C@@H]1CCCN1C(=O)[C@@H](NS(=O)(=O)c1ccc(F)cc1F)C1CCCCC1`, the inhibition is -1.92% (inactive).

Turning to `CSc1ccc(Oc2cccc3c2S(=O)(=O)N([C@H](C)c2ccccc2)C[C@@H](COCc2ccccc2)O3)cc1C`, the inhibition was 0.74% (inactive).

For `O=C(NCc1ccccc1)[C@H]1CCCN1C(=O)[C@@H]1CCCN1C(=O)c1ccc(Cl)cc1Cl`, the inhibition is -1.03% (inactive).

Turning to `Nc1ccn([C@@H]2O[C@H](C(=O)N[C@H]3CCCCNC3=O)[C@@H](O)[C@H]2O)c(=O)n1`, the inhibition is -4.12% (inactive).

Take `COc1cccc(NC(=O)N(C)C[C@@H]2OCc3cn(nn3)CCCC(=O)N([C@@H](C)CO)C[C@H]2C)c1`: the inhibition was -14.2% (inactive).

For the compound `Cc1ccc2nc(CN(C)C(=O)[C@@H](Cc3ccccc3)NC(=O)[C@H]3O[C@@H](n4ccc(=O)[nH]c4=O)[C@H](O)[C@@H]3O)[nH]c2c1`, the inhibition was -16.7% (inactive).

As for `COCCCNC(=O)C[C@H]1C[C@@]2(C(=O)OC)C(=C[C@H](C(C)(C)C)O[C@@H]2C)N(Cc2ccc3c(c2)OCO3)C1=O`, the inhibition is -0.04% (inactive).

On to `Cc1ccc(C)c(CN2CCC(CNC(=O)C3CCCN(c4ncnc5c4nc4n5CCCCC4)C3)CC2)c1` (centres undefined), for which the inhibition is -4.48% (inactive).

Consider `CCOC(=O)C1CSCCS(=O)(=O)N1Cc1ccc(Cl)cc1` (centres undefined), for which the inhibition is 1.02% (inactive).
